The results in this text go back to PubChem BioAssay AID2284333 (EPA ToxCast).

SMILES strings stand for the structures. Inconclusive results are not listed. The source made the active and inactive calls. Rule for the calls: active = hit-call score of the fitted dose curve at least 0.9, where 1 is the maximum; inconclusive = response in the unintended direction; inactive = score below 0.9.

For this experiment, the target named is rainbow trout Glucocorticoid Receptor (GR), nr3c1 (gene 100136786) (UniProt P49843). Description: ATG_rtGR_EcoTox2: Attagene TRANS-FACTORIAL EcoTox-2 HepG2 Assay for rainbow trout Glucocorticoid Receptor (GR). On the procedure: ATG_EcoTox2 is a cell-based, multiplexed assay created by modifying the existing Attagene TRANS-FACTORIAL system to include a panel of nuclear receptors from some or all the following species: human (Homo sapiens), african clawed frog (Xenopus laevis), rainbow trout (Oncorhynchus mykiss), japanese medaka (Oryzias latipes), and zebrafish (Danio rerio). The ECOTOX2-FACTORIAL format uses HepG2, a human liver cell line, with measurements taken at 24 hours after chemical dosing in a 24-well plate. ATG_rtGR_EcoTox2 is one of 29 assay components calculated in the ATG_EcoTox2 assay. It is designed to make measurements of mRNA induction, a form of inducible reporter, as detected with fluorescence intensity signals by Reverse transcription polymerase chain reaction (RT-PCR) and Capillary electrophoresis technology.The assay endpoint ATG_rtGR_EcoTox2 was analyzed in the positive analysis fitting direction relative to DMSO as the negative control and baseline of activity. Using a type of inducible reporter, measures of mRNA for gain-of-signal activity can be used to understand the reporter gene at the transcription factor-level as they relate to the gene for glucocorticoid receptor. Furthermore, this assay endpoint can be referred to as a primary readout, because this assay has produced multiple assay endpoints where this one serves a reporter gene function. To generalize the intended target to other relatable targets, this assay endpoint is annotated to the nuclear receptor intended target family, where the subfamily is steroidal.
rainbow trout Glucocorticoid Receptor (GR), nr3c1 (gene 100136786), sequence (P49843 whole entry, looked up): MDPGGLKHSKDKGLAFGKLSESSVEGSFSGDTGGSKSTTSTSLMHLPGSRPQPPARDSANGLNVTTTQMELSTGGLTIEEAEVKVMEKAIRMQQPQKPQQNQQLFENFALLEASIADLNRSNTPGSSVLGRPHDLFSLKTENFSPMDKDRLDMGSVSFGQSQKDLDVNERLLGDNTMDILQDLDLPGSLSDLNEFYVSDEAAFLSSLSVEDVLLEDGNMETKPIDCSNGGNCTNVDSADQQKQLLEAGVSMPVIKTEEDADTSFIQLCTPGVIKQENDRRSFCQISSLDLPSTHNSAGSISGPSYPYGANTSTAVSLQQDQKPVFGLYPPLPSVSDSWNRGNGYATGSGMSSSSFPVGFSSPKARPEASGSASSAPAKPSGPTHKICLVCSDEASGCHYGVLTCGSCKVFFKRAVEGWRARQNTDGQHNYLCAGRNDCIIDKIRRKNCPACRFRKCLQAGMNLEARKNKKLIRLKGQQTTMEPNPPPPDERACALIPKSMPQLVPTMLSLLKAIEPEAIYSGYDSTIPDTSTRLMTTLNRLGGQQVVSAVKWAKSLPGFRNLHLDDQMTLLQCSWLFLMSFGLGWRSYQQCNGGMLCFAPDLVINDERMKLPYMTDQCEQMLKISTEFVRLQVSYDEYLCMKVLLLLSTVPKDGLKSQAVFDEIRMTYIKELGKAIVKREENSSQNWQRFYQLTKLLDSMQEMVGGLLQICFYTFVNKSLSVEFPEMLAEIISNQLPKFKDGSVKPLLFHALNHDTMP
Human liver HepG2 cells are transiently transfected with multiple reporter transcription units (MRTUs) in 6-well plates using FuGene 6 reagent (Roche; 3 ml FuGene/1 mg DNA). The MRTU constructs are regulated by a cis-regulating element (promoter). Each RTU expresses a GAL4-UAS that regulates the transcription of a nearby target reporter gene sequence. A major difference between the CIS and TRANS system is that in CIS activities of endogenous TFs are measured, whereas the TRANS assay evaluates changes in activities of exogenous, chimeric NR-Gal4 proteins. […] At the end of 24 hour incubation, total RNA was isolated using TriZol reagent (Invitrogen). The isolated RNA is then reverse-transcribed using oligo(dT) primer and Mo-MLV reverse transcriptase (Invitrogen) with DNAse I (Ambion) treatment for 30 min. The one-tenth of the produced cDNA was amplified by PCR using Taq DNA polymerase (Invitrogen) and two reporter sequence-specific primers. […] The fragments were purified using Qiaquick PCR columns (Qiagen), analyzed on an ABI 3130xL genetic analyzer (Applied Biosystems) with peak positions identified by using a set of X-rhodamine (ROX)-labeled MapMarker1000 molecular weight standards (BioVentures). […]
With `O=C(O)C(F)(F)C(F)(F)C(F)(F)C(F)(F)C(F)(F)C(F)(F)C(F)(F)F`, the result was inactive.
For `[Cl][Sn]([c]1ccccc1)([c]1ccccc1)[c]1ccccc1` the value was “inactive”; for `O=S(=O)(O)C(F)(F)C(F)(F)C(F)(F)C(F)(F)C(F)(F)C(F)(F)F`, “inactive”; for `CCCCOCN(C(=O)CCl)c1c(CC)cccc1CC`, “inactive”.
